Screen size: about 65,000 compounds; about 2,100 (3.2%) showed an effect of 50% or more. The median lay at about -52%. Only a selection was taken, and strong results are over-represented in it overall.

The assay relates to Plasmodium falciparum. The experiment in a line: Screen against P. falciparum Asexual Blood Stage (ABS), at 5uM. It is filed as functional, Dd2. Conditions: tested at 5 uM.
With `COc1ccc(CCNCc2c(C)nn(C)c2N(C)C)cc1OC`, the INHIBITION is reported as 21.4%.

For the compound `CC[C@@H]1N(Cc2cccnc2)CCC[C@]12CCC(=O)N2C`, the INHIBITION is recorded as -25.2%.

On to `CC(=O)NC[C@H]1C[C@@H]2CCN1C[C@@H]2c1cc(-c2cccs2)nn1C`, for which the INHIBITION was -50.5%.

For `Cc1cccc(CN2CCO[C@H]3[C@H](Oc4ccccn4)CC[C@@H]32)n1`, the INHIBITION is listed as -7.66%.

For `Cc1cc(CC(=O)N2CCN(C)[C@@H]3CS(=O)(=O)C[C@@H]32)ccc1F`, the INHIBITION is -54.5%.

As to `CS(=O)(=O)c1ccc(CC(=O)N2CCN3CCNC(=O)C3C2)cc1` (stereo not given), the INHIBITION was -50.4%.

With `O=C(NC[C@]12COC[C@H]1CN(Cc1cccnc1)C2)c1ccsc1`, the INHIBITION was 5.35%.

In the case of `COCCN1CCN(S(=O)(=O)C2CC2)Cc2ccc(C)nc21`, the INHIBITION worked out at -12%.

With `CC(C)S(=O)(=O)N1C[C@@H](c2ccccc2)[C@H]2[C@H]1CCCCCN2C`, the INHIBITION is recorded as 20.4%.

Turning to `O=C1CSC(c2ccc(F)c(Cl)c2)c2c(n(C3CCOCC3)[nH]c2=O)N1` (stereo not given), the INHIBITION is listed as -35.3%.

As to `Nc1cc(-c2c[nH]nc2C2CCCN2CCCc2ccccc2)ccn1` (stereo not given), the INHIBITION is 77.3%.

In the case of `CC(C)=CCN1C[C@@H]2CC[C@H]1CN(S(=O)(=O)c1cccnc1)C2`, the INHIBITION is -10.7%.

In the case of `CN1C(=O)C2(CCN(CCO)C2)c2ccccc21` (stereo not given), the INHIBITION is reported as -143%.

Take `CCN1CCCN(S(=O)(=O)c2cc3ccccc3o2)CC1`: the INHIBITION is 84.3%.

For the compound `COc1ccc(CC(=O)N2CCN(Cc3ccco3)C[C@H]2C)cc1OC`, the INHIBITION is listed as -28.9%.

In the case of `CC(C)N1CCO[C@H]2CN(Cc3cc[nH]n3)C[C@H]21`, the INHIBITION is listed as -62.4%.

As to `COc1ccc(C(=O)C2CCCN(Cc3ccncc3)C2)cc1OC` (stereo not given), the INHIBITION is on record as -128%.

As to `Cc1oncc1C(=O)N1CC[C@H]2[C@H]1CCN2Cc1ccccn1`, the INHIBITION was -23.4%.

Take `O=C(C1CCN(S(=O)(=O)N2CCCC2)CC1)N1CCC2(CC1)OCCO2`: the INHIBITION is given as -133%.

Regarding `COCCN1C(=O)C2(CCN(CC3CC3)CC2)c2ccccc21`, the INHIBITION is reported as -18%.

As for `c1ccc(N2CC3(CCN(Cc4cccnc4)C3)C2)nc1`, the INHIBITION worked out at -13.8%.

As to `O=C(c1ccc[nH]1)N1CCCC2(CCCN2Cc2cccnc2)C1` (stereo not given), the INHIBITION is -53.7%.

Turning to `Cc1nc(-c2ccccc2F)sc1C(=O)N1CCC(=O)CC1`, the INHIBITION is recorded as -67.5%.

Take `CC(NCC1CCN(CCO)CC1)c1ccc(OC(F)(F)F)cc1` (stereo not given): the INHIBITION amounted to 93.8%.

In the case of `COc1ccccc1CNC(C)c1ccc(-n2ccnc2)cc1` (stereo not given), the INHIBITION was 78.4%.

Consider `O=C1O[C@@H]2CN(Cc3ccsc3)C[C@@H]2N1Cc1ccccn1`, for which the INHIBITION is given as -67.9%.

For `CC(C)(C)c1nccc(C2(c3ccccc3Cl)CCNCC2)n1`, the INHIBITION is 76.1%.

`COc1cc(CNC(c2ccccc2)c2nccn2C)cc(OC)c1` (stereo not given): the INHIBITION turned out to be 75.5%.

With `O=C(c1ccncc1)N1CCN2C[C@H](Oc3cncnc3)C[C@H]2C1`, the INHIBITION was -105%.

Consider `Cc1cccc(CN2CC[C@@H]3[C@@H]2CCN3C(=O)c2ccoc2C)n1`, for which the INHIBITION is -77.9%.

For `c1ccc(CN2CC[C@H]3CO[C@H](CNc4ncccn4)[C@H]3C2)cc1`, the INHIBITION is given as -6.23%.

As for `Cc1cc(NC2CC3(CCN(Cc4ncccc4F)C3)C2)ncn1` (stereo not given), the INHIBITION came to -37.1%.

For the compound `Cc1cnc(CN2CC=C(c3c[nH]c4ncccc34)CC2)o1`, the INHIBITION is reported as 12.6%.

As for `CCN(CC)C(=O)c1ccc(NC(=O)CNc2ccc(Br)cc2F)cc1`, the INHIBITION is -171%.

Consider `COCCN1CCN(c2ccc(C)nn2)Cc2cccnc21`, for which the INHIBITION is given as -2.72%.

As to `CN(C)c1nc2c(c(NCc3cc(O)ncn3)n1)CCCC2`, the INHIBITION was found to be 89.4%.

With `CCC12CN3CC(C)(CN(C1)C3c1[nH]c(=O)[nH]c(=O)c1C)C2=O` (stereo not given), the INHIBITION is -51.4%.

Regarding `CN(C)CC(=O)N1CCC2(CCc3cc(-c4cccnc4)ccc32)CC1`, the INHIBITION is recorded as 80.1%.

For `CN1CCc2c(CNC(=O)c3nccn3C)cncc2C1`, the INHIBITION is -77.8%.

Take `CC(C)(C)CC(=O)N1C[C@H]2CCN[C@H]2C1`: the INHIBITION is listed as -36.7%.

Turning to `CC(C)Nc1nc2c(c(NC3CC3)n1)CCN(Cc1nccn1C)CC2`, the INHIBITION is 76.1%.

`Cc1ccc(-n2nnc(CC(=O)N3CCN(C(C)C)CC3)c2C)cc1`: the INHIBITION worked out at -42.3%.

With `CCc1ncc(CN(CCc2ccccc2)Cc2cccs2)cn1`, the INHIBITION is recorded as -80.9%.

`Fc1ccc2c(c1)C1(CCNCC1)CC2OCC1CC1` (stereo not given): the INHIBITION is 70.1%.

In the case of `CC(C)(C)c1cc(CN2C[C@@H]3CC[C@H]2CN(Cc2ccccn2)C3)n[nH]1`, the INHIBITION was determined as 74.1%.

On to `CN(C)C(=O)N1CCCC2(CCN(Cc3ccncc3)C2)C1` (stereo not given), for which the INHIBITION turned out to be -29.6%.

Consider `CC(C)C(NC(=O)c1ccccc1F)C(=O)N1CCC2(CC1)OCCO2` (stereo not given), for which the INHIBITION was -65.9%.

For the compound `Cn1cc(N2C[C@@H]3CN(Cc4ccccn4)C[C@@H]3C2=O)cn1`, the INHIBITION is listed as -120%.

On to `NC(=O)C1(Cc2ccc(-c3ccccc3)cc2)CCNC1` (stereo not given), for which the INHIBITION is recorded as 92.7%.

As for `COCCN1CCC(c2cncc(-c3cccc(Cl)c3)n2)CC1`, the INHIBITION is on record as 71.1%.

Regarding `Clc1cncc(N2CCN(Cc3ccon3)CC2)n1`, the INHIBITION is -51.3%.

Turning to `O=C(NCC(=O)N1CCC2(CC1)OCCO2)c1ccoc1`, the INHIBITION is recorded as -196%.

With `C1=C(c2c[nH]c3ncccc23)CCN(Cc2nnc(C3CC3)o2)C1`, the INHIBITION was -48.5%.

Consider `COCCN1CCc2c(cnc(-c3ccoc3)c2C(=O)O)C1`, for which the INHIBITION amounted to -47.6%.

With `Cc1ccc2c(n1)N(CC(C)C)CCN(S(C)(=O)=O)C2`, the INHIBITION was -82.4%.

Take `CN(C)[C@@H]1CN(Cc2cccnc2)C[C@H]1c1cn(C)c2ccccc12`: the INHIBITION is recorded as 71.9%.

Take `Cn1cc(C(=O)N2CC[C@@H]3[C@@H]2CCN3Cc2ccncc2)cn1`: the INHIBITION is reported as -137%.

As for `O=C(c1[nH]c2ccc(Cl)cc2c1Cl)N1CCC2(CC1)OCCO2`, the INHIBITION is given as -37.1%.

Turning to `CNC(=O)[C@@H]1C[C@H]2CN(C(=O)c3ccccn3)C[C@H]2N1C(C)C`, the INHIBITION is -23%.

For `COc1cc(CNCC(O)c2ccccc2F)cc2c1OCO2` (stereo not given), the INHIBITION is listed as 78%.

For the compound `CCOC(=O)[C@@H]1[C@@H](c2ccccc2)CN2CCN(C(=O)N(C)C)C[C@H]12`, the INHIBITION is listed as -64%.

`c1[nH]c(CC2CCCC2)nc1CN1CCCC2(CCOC2)C1` (stereo not given): the INHIBITION was 82.2%.

`Cc1c(F)cccc1S(=O)(=O)NC(C)(C)CN`: the INHIBITION was determined as 80.9%.

In the case of `CC(O)CN1CCC(CNCc2cccc(OC(F)(F)F)c2)CC1` (stereo not given), the INHIBITION was 80.1%.

Take `Cn1cc(CN2C[C@@H]3[C@@H](C2)OCC(=O)N3Cc2ccncc2)cn1`: the INHIBITION is given as -72.9%.

The values above are taken from ChEMBL document CHEMBL4513216, “Probing the Open Global Health Chemical Diversity Library for Multistage-Active Starting Points for Next-Generation Antimalarials” (ACS Infect Dis, 2020).
